# Results from the supplement of paper PMC8728848.
# The sample as a whole holds a higher share of the strongest signals than the screen did.
# B1: Mermaid1 (Stilbonema majum) (protein)
# chain: MGSSHHHHHHSSGLVPRGSHMAASGWLRSPQGTVVKLYRRSLSWSKADEFCKDVDGRLVVDRTADMHLFLIKNVLKEKKSRVWVGLRRTAPHSRTWIWSDGTRQNEDDLDANLWLRDEPNDAAGEEECALFMYSPWEKAWGLNDYLCRGGCRSYQFICEKWIR
# Biological target: Neu5Gc(a2-8)Neu5Gc(a2-6)Gal(b1-4)GlcNAc
# Assay: glycan array binding signal (z-score within array); higher = stronger binding
# Conditions: glycan notation: IUPAC condensed, linker removed
# Summary of the method: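 Glycan array data came from 3228 arrays in the Consortium for Functional Glycomics database, and only arrays with an available protein sequence were kept. Glycan names were put into IUPAC-condensed notation, and columns mapping to the same glycan were averaged. The binding signal is a within-array Z-score, averaged across arrays of one protein sequence run at different concentrations or buffers and across linkers. A negative Z-score can be read as non-binding.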
binder,measurement,value
B1,glycan array binding signal (z-score),0.03
